From PubChem
KCNH2 WT inh = KCNH2 (human, wildtype) channel inhibition | activity change, % at 1.84 µM | actives 0.37% (n = 340,000) | Q12809 | AID 720551 | U2OS, BacMam KCNH2, thallium flux FluxOr; hits give low values;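 active means maximum activity change below -70%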; further: on the % scale 0 is the no-effect control and ±100 the full control effect
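U2OS cells transduced with wild-type KCNH2 virus are loaded with FluxOr dye for 45 min, and thallium flux is measured in kinetic reads before and after stimulation buffer. Rate constants are normalized to DMSO controls.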
KCNH2 3.1 block = KCNH2 3.1 (human) potassium channel inhibition; U2OS KCNH2 3.1, thallium flux FluxOr; hits give low values; activity change, % (tested at about 1.8 µM); actives 0.95% (n = 340,000);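 active means maximum activity change below -70%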;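 further: thallium influx rate constant from kinetic fluorescence after stimulation buffer; on the % scale 0 is the no-effect control and ±100 the full control effect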
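Virally transduced U2OS (3.1 isoform, 4 h infection in dark at RT) → overnight 37 C → FluxOr + Red40 in HBSS/HEPES, 45 min → stimulation buffer, 2 min kinetic read → rate constant vs DMSO controls.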
Glioma ERSR ind = induces the endoplasmic reticulum stress response in human glioma cells; U87-MG GRP78 promoter luciferase reporter, 16 h; Potency, µM, for inactives: top-dose activation, usual class: activators; actives 0.02% (n = 420,000); active means well fitted activation curve with a large enough effect; further: potency means the concentration at half of the fitted maximal effect; series mostly up to about 76 µM; % of control where 0% means no effect; nearly all actives have a fitted effect of over 35% in size
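ERSR induction read as luciferase luminescence (Bright-Glo, 10 min at room temperature) in stably transfected human U87-MG glioma cells exposed to compounds for 16 h, using GRP78 as sensor.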
TRPML1 agonist = activates the human TRPML1 channel. Q9GZU1. TRPML1-expressing cells, Ca2+ dye fluorescence, FDSS. activation, % (concentration not given with the values). actives 0.12% (n = 410,000). AID 624414; in the data active means activation above about 50%; further: 0% is about no effect
Target sequence (Q9GZU1 whole entry, looked up): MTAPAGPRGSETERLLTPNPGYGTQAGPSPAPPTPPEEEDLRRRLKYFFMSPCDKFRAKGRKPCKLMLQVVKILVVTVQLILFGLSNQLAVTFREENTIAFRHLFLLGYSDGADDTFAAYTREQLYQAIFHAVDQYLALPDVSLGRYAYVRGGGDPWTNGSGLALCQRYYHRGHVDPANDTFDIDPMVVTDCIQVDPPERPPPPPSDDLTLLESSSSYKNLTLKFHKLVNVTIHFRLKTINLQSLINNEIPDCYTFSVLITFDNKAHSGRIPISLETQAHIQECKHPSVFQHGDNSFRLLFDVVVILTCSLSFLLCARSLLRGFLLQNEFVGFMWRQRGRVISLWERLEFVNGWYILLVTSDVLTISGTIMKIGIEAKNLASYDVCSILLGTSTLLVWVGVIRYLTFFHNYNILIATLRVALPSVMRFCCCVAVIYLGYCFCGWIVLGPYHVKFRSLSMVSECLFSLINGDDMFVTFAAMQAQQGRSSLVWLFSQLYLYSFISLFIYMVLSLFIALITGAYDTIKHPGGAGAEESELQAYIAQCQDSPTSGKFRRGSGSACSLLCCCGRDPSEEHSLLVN
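Calcium fluorescence on an FDSS kinetic reader gave the read-out. Tet-induced TRPML1-DL cells were plated overnight, dye-loaded (Ca8 with quencher, 45-90 min, room temperature, dark), then read 110 s after compound addition, and again 110 s after 4uM final 54-4 (EC80).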
TSG101-PTAP inh = blocks PTAP/TSG101 interaction to inhibit HIV-1 budding. Fluorescence polarization, FITC-PTAP peptide / Tsg101 binding. Q99816. 340,000 tested, under 10 active. Potency, µM (doses to about 115 µM), for the others: at the top dose activity change, negative = inhibition, usual class: inhibitors; active means well fitted inhibition curve with a large enough effect in the main read-out, with a control signal flat, not every such curve was filed as active; further: potency means the concentration at half of the fitted maximal effect; % of control where 0% means no effect
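Steps: Tsg101 binding domain dispensed (10 uM final), compounds pinned in DMSO, FITC-labeled PTAP-motif peptide added (50 nM final); after 20 min binding at room temperature, polarization measured.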
TRPML1 inh = inhibitors of human TRPML1 channel | Q9GZU1 | TRPML1-inducible cells, Ca2+ dye fluorescence, FDSS; hits give low values; inhibition of EC80 agonist-evoked calcium signal | activity change, negative = inhibition, % (no concentration beside the values) | actives 0.02% (n = 390,000); in the data active means activity change below about -50%;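 further: stimulus is agonist 54-4 at its EC80 concentration; on the % scale 0 is the no-effect control and ±100 the full control effect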
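TRPML1-DL cells, Tet-induced overnight (~16 h, 37 °C) at 1,500 cells/well, were loaded with Ca8 no-wash dye plus quencher for 45-90 min at room temperature. Compounds were pinned during FDSS kinetic reading; agonist 54-4 at EC80 (4 uM final) then added.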
* marks the source's active call; other numbers are inactive results; ? = inconclusive; nt = not tested or not shown. Only some compounds are listed: those with a hit (about 1% of all), similar ones and a draw of the others.

SMILES	KCNH2 WT inh	KCNH2 3.1 block	Glioma ERSR ind	TRPML1 agonist	TSG101-PTAP inh	TRPML1 inh
O=C(Nc1ccccc1)/C(=C\c1ccccc1)NC(=O)c1ccco1	-3	3	-2%	1	-10%	8
O=C(NCc1nc2ccccc2[nH]1)C1=C[C@@H](c2ccc(Br)cc2)C[C@@H](OCc2ccc(CO)cc2)O1	10	-97*	-3%	0	-4%	-9
Nc1ccc(-c2nc3ccccc3[nH]2)cc1	-3	4	-5%	0	0%	-4
COc1cccc(C(=O)N2CCc3c(C(=O)NC(C)c4ccco4)c(OC)cc(=O)n3CC2)c1OC (stereo not drawn)	nt	nt	-3%	nt	nt	nt
CC(=O)Nc1ccccc1-c1nc(CNC(=O)c2ccc(-c3ccccc3F)cc2)c(C)o1	nt	nt	0%	nt	nt	nt
Cc1cc(C)c(C#N)c(SCC(=O)NC(C)(C)C)n1	-13	-84*	1%	-1	1%	-7
Cc1cc(=O)c(C(=O)O)cn1Nc1ccc(F)cc1	17	-84*	-2%	0	-4%	-7
COc1cc(CN2CCC3(CCC(CNC(=O)c4ccccc4)O3)CC2)cc(OC)c1 (stereo not drawn)	nt	nt	-2%	nt	nt	nt
CCC1C(=O)NCCN1Cc1ccc2c(c1)CN(Cc1ccc(OC)c(OC)c1)CCO2 (stereo not drawn)	nt	nt	-4%	nt	nt	nt
Cc1cc(C)c(CN2CCCC(CNC(=O)c3ccc(F)cc3)C2)c(-n2cccn2)c1 (stereo not drawn)	-85*	-111*	-3%	1	-1%	6
Cc1cccc(C(=O)NNC(=S)NC(=O)c2ccccc2)c1	-6	15	?	70*	0%	6
Cc1ccc2c(c1)N(C(=O)CCC(=O)NCCCN1CCC(Cc3ccccc3)CC1)CCO2	3	-116*	-6%	1	-2%	8
CCOc1ccc(CN(C)CC(O)COC(c2ccc(OC)cc2)c2ccc(OC)cc2)cc1 (stereo not drawn)	-85*	-93*	-3%	1	-5%	36
CCCOc1ccc(/C(CC)=N/NC(=O)C2(C)CC2(Br)Br)cc1 (stereo not drawn)	6	-77*	-1%	1	1%	36
CCCN(CCC)CC(O)COc1ccc([N+](=O)[O-])cc1 (stereo not drawn)	-75*	?	-3%	2	-1%	6
Cc1c(C(=O)N(C)C2CCOC2)sc2ncnc(NCC3(c4ccccc4)CCOCC3)c12 (stereo not drawn)	nt	nt	-4%	nt	nt	nt
CCc1ccc(Nc2n[n+](-c3ccccc3)c(-c3cccc(C)c3)s2)cc1	-10	18	1%	-1	-5%	-13
O=C(CN1CCN(S(=O)(=O)N2CCCCCC2)CC1)Nc1ccc(Br)cc1	-101*	?	-7%	1	nt	12
CCN1/C(=C/c2ccc3cc(C)cc(C)c3[n+]2CC)Sc2cc(C)ccc21	-17	-15	-14%	24	10%	-24
COC(=O)[C@@H]1CCCN1Cc1ccc2c(c1)CN(Cc1ccccc1F)CCO2	nt	nt	-5%	nt	nt	nt
COCC1CCCN(Cc2ccc3c(c2)CN(C(=O)c2ccc(-n4cccn4)cc2)CCO3)C1 (stereo not drawn)	nt	nt	-1%	nt	nt	nt
Cc1ccc(NC(=O)c2c(C(=O)Nc3ccccc3)sc3nc(C)cc(=O)n23)cc1	4	-103*	-6%	1	0%	-4
Cc1ccc(C(=O)N/C(=C\c2ccc(Cl)cc2)C(=O)NCCCN2CCOCC2)cc1	-141*	-103*	-2%	1	0%	-6
Cc1c(C(=O)Nc2ccc(Cl)cc2)c2ccccn2c1CCc1ccncc1	-9	?	5%	1	-4%	76
CCN1CCN(P2(=O)C=C(c3ccccc3)OC(c3ccccc3)=C2)CC1	-123*	-90*	-2%	0	-7%	0
SMILES	KCNH2 WT inh	KCNH2 3.1 block	Glioma ERSR ind	TRPML1 agonist	TSG101-PTAP inh	TRPML1 inh
Cc1ccc(C(=O)NC2CCS(=O)(=O)C2)cc1S(=O)(=O)N1CCCCCC1 (stereo not drawn)	14	-114*	-1%	0	-3%	26
CN(C)CC(C)(C)CNC(=O)c1cnn(-c2ncc3c(n2)-c2ccccc2CC3)c1-c1ccco1	nt	nt	6%	nt	nt	nt
CCCCCCN1C=CC=C/C1=C/C=C(C#N)C#N	-123*	-31	-4%	13	?	19
Cc1ccc(C(=O)N/C(=C\c2ccc(C(C)C)cc2)C(=O)NCCCN2CCOCC2)cc1	-20	12	-4%	2	0%	3
CC(C)(C)OC(=O)N1CCC(c2c(C(=O)N3CCC(c4ccccc4)C3)cnn2-c2ccc(Cl)cc2)CC1 (stereo not drawn)	nt	nt	-1%	28	nt	12
COc1ccc(-c2nc(Cn3c(SCc4ccccc4F)nc4ccncc43)c(C)o2)cc1	11	-109*	-6%	0	-6%	9
Cc1cc(Nc2ccc(Cl)cc2)nc(NCc2ccccc2)n1	4	-78*	-15%	1	-1%	35
CCCCN(C(=O)c1ccc(-c2ccc(Cl)cc2)o1)c1c(N)n(CCC)c(=O)[nH]c1=O	6	8	0%	3	-7%	-3
Cc1ccc2cc(CNCc3cccc4ccccc34)c(N3CCC(O)CC3)nc2c1	nt	nt	-7%	nt	nt	nt
CSc1nc(-c2cccs2)c(C#N)c(=O)[nH]1	-133*	-4	-4%	2	?	10
O=C(CCCCCn1c(=O)[nH]c2ccccc2c1=O)NCCCN1CCN(c2ccccc2F)CC1	?	-70*	-10%	1	0%	-13
COC(=O)[C@@H]1C[C@@H](NC(=O)c2cccc3c(C)c(C)[nH]c23)CN1Cc1cccc2ccccc12	nt	nt	-3%	nt	nt	nt
CCOc1cc(C(=S)N2CCCCC2)ccc1OS(=O)(=O)c1ccc(Cl)cc1	6	-114*	-2%	0	-8%	89
CCn1nc(C)c(CN2CCC3(CCC(CNC(=O)c4ccccc4)O3)CC2)c1C (stereo not drawn)	nt	nt	-4%	nt	nt	nt
COC(=O)c1ccc(OCC(O)CN2CCN(C(=O)c3ccco3)CC2)c(OC)c1 (stereo not drawn)	2	-85*	-3%	0	-1%	3
Clc1ccc(CN(Cc2ccccc2)C(c2cccs2)c2nnnn2C2CCCC2)cc1 (stereo not drawn)	-7	-23	-4%	0	-5%	8
CCOc1ccccc1CN1CCCC(C(=O)c2ccc(OC)c(OC)c2)C1 (stereo not drawn)	13	0	-4%	1	-2%	2
CN(C)CC(C)(O)c1ccc2c(c1)CN(Cc1cnn(-c3ccccc3)c1)CCO2 (stereo not drawn)	nt	nt	-3%	nt	nt	nt
Cc1ccc(C)c(N2CCN(C(=O)c3cnn(C(C)(C)C)c3C3CCN(C(=O)OC(C)(C)C)CC3)CC2)c1	nt	nt	-3%	51*	nt	-26
CCCn1c(N)c(C(=O)CN2CCN(S(=O)(=O)c3cccc(Cl)c3)CC2)c(=O)[nH]c1=O	?	-73*	-3%	1	-4%	74
CSc1ncccc1C(=O)OC(C)C(=O)Nc1cccc(S(=O)(=O)N2CCOCC2)c1 (stereo not drawn)	-315*	4	-6%	2	0%	-6
